Molecules are shown by their SMILES. Unmarked numbers belong to inactive results. Results filed as inconclusive are left out. The source made the active and inactive calls. Unless noted, calls come from the whole dose curve; as a rule, active = well fitted curve in either direction with a large enough effect (not every such curve was filed as active); inconclusive = small, poorly fitted or top-dose-only effect, or another doubt; inactive = flat fitted curve, though single readings scatter.

The target of assay [1] is Lysosomal acid glucosylceramidase (Homo sapiens) (UniProt P04062). Briefly: Glucocerebrosidase-p2 (AID 348; in the data active = potency below about 10 µM; note: potency is the fitted concentration of half-maximal effect). The note with it: purified GBA, blue fluorogenic substrate, 40 min. The essentials:
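Compounds titrated from 0.6 nM upwards against 0.2 nM enzyme in pH 5.9 citric acid/KH2PO4, taurocholate, tween-20; blue fluorogenic substrate 80 uM, 40 min room temperature, stopped and read Ex 365/Em 440 for AC50.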

Assay [2] is described as follows: AP1 Signaling Pathway (AID 357). Note: % is set by controls: 0 for no effect and ±100 for the full control effect. The settings on record: ME-180 AP-1-bla reporter, EGF-induced, beta-lactamase ratio, 5 h; at 7.69 µM (top of the series) unless noted. The essentials: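 Read-out was the 460nm/530nm emission ratio (excitation 405nm) after CCF4 loading for 2.5 hours at room temperature. Cells carried an AP-1-driven beta-lactamase reporter, were stimulated with EC50 EGF plus compound for 5 hours, and AC50 values came from titrations.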

Assay [3] has as its target Cytochrome P450 1A2 (Homo sapiens) (UniProt P05177). Briefly: p450-cyp1a2 (AID 410; calls by dose curve; note: potency is the fitted concentration of half-maximal effect;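 for activity change, negative = inhibition: -100% = full effect of reference inhibitor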). The settings on record: recombinant CYP1A2, luciferin-ME demethylation, luminescence; series mostly up to 11.4 µM. The essentials:
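Luminescent readout of luciferin formed from Luciferin-ME by human CYP1A2; data normalized against complete inhibition by 57 uM furafylline. Enzyme 20nM, substrate 100uM at Km, 100mM KPO4 buffer, 60 min reaction at room temperature.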

A short description of assay [4]: NFAT Signaling Pathway (AID 444).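 Note: carbachol stimulus at about its EC50 of 1 µM final; % is set by controls: 0 for no effect and ±100 for the full control effect.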 The settings on record: Jurkat NFAT-bla M1, carbachol, beta-lactamase ratio, 5 h; at 7.69 µM (top of the series) unless noted. The essentials: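 Jurkat cells with NFAT-driven β-lactamase reporter and co-expressed M1 receptor, stimulated with carbachol (final 1 uM, ~EC50), compound titration, 5 h at 37 °C. CCF4 loaded 1 h at RT; 460/530 nm ratio gave %activity and AC50.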

Assay [5] in a line: Stat Signaling Pathway (AID 446).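 Note: ME-180 cervical cancer cells given 40 pM IL-6 alongside compound; SIE-controlled beta-lactamase reporter measured as 460/530 nm FRET emission ratio; % is set by controls: 0 for no effect and ±100 for the full control effect.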 The settings on record: ME-180 (cervical carcinoma) SIE beta-lactamase reporter, IL-6 stimulated, 5 h; at 7.69 µM (top of the series) unless noted. The essentials:
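ME-180 cells carrying a SIE-driven beta-lactamase reporter are stimulated with 40 pM IL-6 for 5 h at 37C in the presence of compound. The 460/530 nm FRET substrate ratio is read after 2.5 h at RT. Data are normalised to 300 pM IL-6 and to 125 nM JAK inhibitor controls.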

In assay [6] the target is Glucocorticoid receptor (Homo sapiens) (UniProt P04150). In words: GR-GFP Redistribution (AID 450;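 active = compounds whose dose series gives a full or clear partial fitted curve of increased nuclear translocation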; note: potency is the fitted concentration of half-maximal effect). The settings on record: U2OS GR-GFP nuclear translocation, laser cytometry, 2 h.
For assay [7] the target is unchanged. Briefly: GR-EFC Redistribution (AID 451; calls by dose curve; note: potency is the fitted concentration of half-maximal effect). The note with it: CHO-K1 GR-EFC translocation, beta-gal luminescence, 2 h. The essentials: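 CHO-K1 cells expressing nuclear EA and GR-ED fragments of b-gal; compounds titrated up to 46 uM final, 2 h at 37 C. GR nuclear translocation read as complemented b-gal luminescence after 1 h RT detection.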
In assay [8] the target is Mitogen-activated protein kinase 10 (Mus musculus) (UniProt Q61831). In words: JNK3 AlphaScreen Assay (AID 530).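 Note: kinase came from lysate of stimulated human HepG2 cells; signal reports phosphorylation of biotinylated GST-cJun 1-79 at Ser73 with 10 µM ATP; % is set by controls: 0 for no effect and ±100 for the full control effect.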 The settings on record: JNK3 lysate, c-Jun phosphorylation; series mostly up to 11.4 µM. The essentials:
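Pre-activated (IL-1β/TNFα) JNK3 in HepG2 lysates phosphorylates biotin-GST-cJun(1-79), 10 uM ATP; anti-phospho-cJun(Ser73) AlphaScreen read at room temperature, pH 7.6 Tris buffer. Compounds pre-incubated 15 min as titrations.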

Assay [9] addresses 3',5'-cyclic-AMP phosphodiesterase 4B (Homo sapiens) (UniProt Q07343). In words: qHTS Assay for Inhibitors of PDE-IV (AID 607; active = well fitted activation curve with a large enough effect in the main read-out, with a control signal flat, not every such curve was filed as active; note: % of control where 0% means no effect). The note with it: HEK293 ACTOne CNG channel cells, membrane potential fluorescence; series mostly up to 22.9 µM. The gist of the method:
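HEK293 ACTOne cells with CNG channel (1000/well), endogenous PDE4; membrane potential dye, compounds up to 22.9 uM final. Fluorescence Ex 535/Em 590; RO 20-1724 (100 uM final) as reference.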
For orientation: qHTS replaces the single test concentration by a dilution series.

Sequence of 3',5'-cyclic-AMP phosphodiesterase 4B (Homo sapiens) (Q07343 whole entry, looked up): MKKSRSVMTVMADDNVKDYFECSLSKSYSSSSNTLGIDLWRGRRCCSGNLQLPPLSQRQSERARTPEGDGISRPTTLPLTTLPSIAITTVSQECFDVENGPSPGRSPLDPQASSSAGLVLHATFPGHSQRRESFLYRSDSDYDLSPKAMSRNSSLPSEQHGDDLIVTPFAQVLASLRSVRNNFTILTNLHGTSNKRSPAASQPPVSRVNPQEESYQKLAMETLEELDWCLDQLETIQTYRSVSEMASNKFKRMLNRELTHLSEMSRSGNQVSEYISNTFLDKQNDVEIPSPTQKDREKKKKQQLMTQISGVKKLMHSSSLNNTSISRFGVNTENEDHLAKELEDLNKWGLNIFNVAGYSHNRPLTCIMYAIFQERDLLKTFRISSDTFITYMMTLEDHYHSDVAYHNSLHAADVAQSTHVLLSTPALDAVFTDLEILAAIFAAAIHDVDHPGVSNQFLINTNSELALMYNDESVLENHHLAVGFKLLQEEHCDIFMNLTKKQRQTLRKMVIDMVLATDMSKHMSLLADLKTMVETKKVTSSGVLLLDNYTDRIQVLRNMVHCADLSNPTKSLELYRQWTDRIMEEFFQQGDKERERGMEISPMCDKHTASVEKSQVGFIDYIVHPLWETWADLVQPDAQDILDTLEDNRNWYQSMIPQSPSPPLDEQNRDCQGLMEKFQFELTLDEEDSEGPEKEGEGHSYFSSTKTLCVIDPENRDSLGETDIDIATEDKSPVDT
Sequence of Cytochrome P450 1A2 (Homo sapiens) (P05177 whole entry, looked up): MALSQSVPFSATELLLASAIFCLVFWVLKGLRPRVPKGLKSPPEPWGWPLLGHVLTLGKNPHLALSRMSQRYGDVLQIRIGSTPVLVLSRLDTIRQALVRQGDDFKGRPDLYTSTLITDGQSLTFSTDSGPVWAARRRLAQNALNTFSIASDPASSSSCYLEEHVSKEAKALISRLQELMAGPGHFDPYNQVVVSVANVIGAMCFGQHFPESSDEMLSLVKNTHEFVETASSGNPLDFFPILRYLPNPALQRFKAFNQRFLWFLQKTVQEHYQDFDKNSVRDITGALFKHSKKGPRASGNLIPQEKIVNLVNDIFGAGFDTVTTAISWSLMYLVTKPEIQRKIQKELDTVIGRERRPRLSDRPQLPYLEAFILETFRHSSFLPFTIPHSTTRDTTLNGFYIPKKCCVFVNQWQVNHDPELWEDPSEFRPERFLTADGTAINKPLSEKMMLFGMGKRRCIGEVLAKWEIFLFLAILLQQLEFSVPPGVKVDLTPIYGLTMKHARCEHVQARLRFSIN
Sequence of Lysosomal acid glucosylceramidase (Homo sapiens) (P04062 whole entry, looked up): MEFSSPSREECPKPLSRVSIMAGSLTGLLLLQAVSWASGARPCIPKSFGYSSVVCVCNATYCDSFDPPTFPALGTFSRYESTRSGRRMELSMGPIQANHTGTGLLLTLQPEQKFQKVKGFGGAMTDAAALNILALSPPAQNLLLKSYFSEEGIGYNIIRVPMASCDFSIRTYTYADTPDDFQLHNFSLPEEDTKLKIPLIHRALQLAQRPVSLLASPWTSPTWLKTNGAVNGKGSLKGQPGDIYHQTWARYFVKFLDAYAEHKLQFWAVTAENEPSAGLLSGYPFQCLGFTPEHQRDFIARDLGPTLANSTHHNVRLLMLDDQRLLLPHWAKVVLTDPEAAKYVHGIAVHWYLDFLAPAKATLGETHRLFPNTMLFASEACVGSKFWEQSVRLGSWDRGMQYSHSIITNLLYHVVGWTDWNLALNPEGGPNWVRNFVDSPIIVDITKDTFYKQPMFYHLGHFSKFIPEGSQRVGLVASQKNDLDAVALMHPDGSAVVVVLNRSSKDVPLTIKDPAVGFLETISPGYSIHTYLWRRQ
Sequence of Glucocorticoid receptor (Homo sapiens) (P04150 whole entry, looked up, the tested form may be a part): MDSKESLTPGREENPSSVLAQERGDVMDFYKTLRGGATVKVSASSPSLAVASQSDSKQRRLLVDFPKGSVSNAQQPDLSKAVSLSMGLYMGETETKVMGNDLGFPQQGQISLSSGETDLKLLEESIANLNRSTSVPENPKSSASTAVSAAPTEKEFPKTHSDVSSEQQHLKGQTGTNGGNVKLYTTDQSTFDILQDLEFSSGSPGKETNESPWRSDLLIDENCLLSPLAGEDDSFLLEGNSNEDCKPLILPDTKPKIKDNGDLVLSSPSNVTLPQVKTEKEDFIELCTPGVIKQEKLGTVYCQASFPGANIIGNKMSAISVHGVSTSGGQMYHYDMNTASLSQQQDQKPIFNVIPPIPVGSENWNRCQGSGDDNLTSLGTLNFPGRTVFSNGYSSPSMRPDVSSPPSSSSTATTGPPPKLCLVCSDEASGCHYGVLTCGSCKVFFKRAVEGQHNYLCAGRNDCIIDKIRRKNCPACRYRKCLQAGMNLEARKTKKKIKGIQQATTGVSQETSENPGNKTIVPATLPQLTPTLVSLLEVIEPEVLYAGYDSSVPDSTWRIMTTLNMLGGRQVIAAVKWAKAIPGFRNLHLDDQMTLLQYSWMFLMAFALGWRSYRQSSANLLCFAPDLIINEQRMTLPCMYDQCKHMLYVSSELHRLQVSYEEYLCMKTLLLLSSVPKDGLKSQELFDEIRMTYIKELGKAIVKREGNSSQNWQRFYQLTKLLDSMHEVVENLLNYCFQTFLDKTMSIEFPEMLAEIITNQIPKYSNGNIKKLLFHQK

Take `O=C(O)[C@@H](Cc1c[nH]c2ccccc12)C(=O)NO`: the Potency in [1] is over 11.4 µM; in assay [6], over 46 µM; in [7] it was over 9.22 µM. Further, the activity change, negative = inhibition in [2] is -4.03%; in [4], 4.43%. Also, the Potency entry in assay [3], in assay [8] and in assay [9] was “inactive” each time. The activity, negative = inhibition in [5] was 4.19%.
As for `O=C(O)c1ccccc1C(=O)Nc1cc2c(cc1Br)-c1ccccc1C2=O`, the Potency in [1] was over 11.4 µM; in assay [3] it was 0.631 µM (active); in assay [6], over 46 µM; in assay [7] it was over 9.22 µM. In addition, the activity change, negative = inhibition in assay [2] was -2.84%; in assay [4], 10.3%. Besides, in [5], the activity, negative = inhibition is -5.27%. For the same molecule, the Potency entry in assay [8] and in assay [9] was “inactive” in each case.
Regarding `CC1=NN(c2ccccc2)C(=O)[C@@H]1N=Nc1ccc(S(N)(=O)=O)cc1`, the Potency was over 11.4 µM in assay [1], 1.26 µM (active) in assay [3], over 46 µM in [6] and over 9.22 µM in [7]. The activity change, negative = inhibition in assay [2] is 6.08%; in assay [4], 9.48%. In addition, the activity, negative = inhibition in [5] was -4.22%. Besides, the Potency result in assay [8] and in assay [9] was “inactive” throughout.
Regarding `CN(C)CC(CN(C)C)c1ccccn1`, the results for the Potency in assay [1], in [6] and in [7] were over 11.4 µM, over 46 µM and over 9.22 µM, respectively. Also, the values for the activity change, negative = inhibition in assay [2] and in assay [4] were 3.76% and 10.8%, respectively. The Potency entry in [3], in assay [8] and in assay [9] was “inactive” in each case. Also, in assay [5], the activity, negative = inhibition was 1.27%.
With `CC(=NCC(=O)O)c1ccccc1`, the Potency is over 11.4 µM in assay [1], 3.98 µM (active) in assay [3], over 46 µM in [6] and over 9.22 µM in assay [7]. Also, the activity change, negative = inhibition in assay [2] is 0.333%; in assay [4], 13.9%. Moreover, the activity, negative = inhibition in assay [5] was 1.76%. The Potency entry in assay [8] and in [9] was “inactive” throughout.
For the molecule `CC(C)c1ccc(/C=C2\C=C(c3ccc4ccccc4c3)OC2=O)cc1`, the Potency in [1] is over 11.4 µM; in assay [6] it was over 46 µM; in assay [7], over 9.22 µM. The activity change, negative = inhibition was -7.05% in assay [2], -24.7% [at 2.29 µM] in assay [3] and -17% in [4]. Moreover, in assay [5], the activity, negative = inhibition is 4.97%. Also, the Potency result in assay [8] and in assay [9] was “inactive” in each case.
In the case of `COc1ccc(CSC2=C(C#N)C(=O)NC3(CCCCC3)S2)cc1`, the Potency in [1] was over 11.4 µM; in assay [6], over 46 µM; in [7], over 9.22 µM. Further, the activity change, negative = inhibition is 4.52% in assay [2], -5.8% [at 2.29 µM] in assay [3] and 7.32% in assay [4]. The activity, negative = inhibition in assay [5] was 1.46%. The Potency entry in assay [8] and in [9] was “inactive” throughout.
`CC[C@H](CN(C)C)C(=O)c1ccco1`: the Potency in assay [1] was over 11.4 µM; in assay [6], over 46 µM; in assay [7] it was over 9.22 µM. The figures for the activity change, negative = inhibition in [2] and in assay [4] were 3.81% and -14.2%, respectively. In addition, the Potency result in assay [3], in assay [8] and in assay [9] was “inactive” each time. For the same molecule, the activity, negative = inhibition in assay [5] is -1.8%.
Turning to `N#CCCn1c(=O)c(-c2cccc(C#N)c2)nc2cnc(Oc3ccccc3)nc21`, the Potency in assay [1] is over 11.4 µM; in assay [3] it was 20 µM (active); in [6], over 9.22 µM; in assay [7], over 46 µM. Further, the activity change, negative = inhibition is -17.5% in assay [2] and -7.09% in assay [4]. For the same molecule, the activity, negative = inhibition in [5] was -3.8%. The Potency entry in assay [8] and in [9] was “inactive” throughout.
For the molecule `CC(C)(N=NC(C)(C)C1=NCCN1)C1=NCCN1`, the Potency in assay [1] is over 11.4 µM; in assay [6], over 46 µM; in assay [7], over 9.22 µM. The activity change, negative = inhibition in assay [2] was 3.01%; in assay [4] it was 7.08%. In addition, the Potency result in [3], in [8] and in [9] was “inactive” throughout. The activity, negative = inhibition in assay [5] was 3.73%.
`Cc1nc2ccccc2nc1-c1ccc(N=[N+]([O-])c2ccc(-c3nc4ccccc4nc3C)cc2)cc1`: the Potency was over 11.4 µM in assay [1], 6.31 µM (active) in assay [3], over 46 µM in assay [6] and over 9.22 µM in [7]. Moreover, the activity change, negative = inhibition in assay [2] was 6.31%; in assay [4] it was -3.33%. In addition, the activity, negative = inhibition in assay [5] is -5.62%. Further, the Potency entry in assay [8] and in assay [9] was “inactive” in each case.
For `O=P(O)(CCP(=O)(O)c1ccccc1)c1ccccc1`, the Potency in assay [1] was over 11.4 µM; in assay [6], over 46 µM; in [7], over 9.22 µM. Further, the activity change, negative = inhibition in [2] is -9.71%; in assay [4], 12.9%. The Potency entry in assay [3], in assay [8] and in assay [9] was “inactive” in each case. The activity, negative = inhibition in assay [5] is 1.66%.
For `CN1CCCC[C@@H]1CCN1CCCCC1`, the Potency in assay [1] is over 11.4 µM; in assay [3], 0.01 µM (active); in assay [6], over 46 µM; in assay [7], over 9.22 µM. The results for the activity change, negative = inhibition in assay [2] and in [4] were 4.46% and -9.35%, respectively. Moreover, the activity, negative = inhibition in assay [5] is 3.65%. For the same molecule, the Potency result in assay [8] and in [9] was “inactive” in each case.
For `O=[N+]([O-])c1ccc(NN=C2c3ccccc3Cc3ccccc32)c([N+](=O)[O-])c1`, the Potency is over 11.4 µM in [1], 0.794 µM (active) in [3], over 46 µM in assay [6] and over 9.22 µM in [7]. The results for the activity change, negative = inhibition in assay [2] and in [4] were 26.1% and -1.66%, respectively. In addition, in assay [5], the activity, negative = inhibition is 19.7%. In addition, the Potency entry in assay [8] and in [9] was “inactive” in each case.
On to `Cc1cc(C)nc(SCCc2cccc[n+]2C)n1`, for which the Potency in [1] was over 11.4 µM; in assay [6] it was over 46 µM; in assay [7] it was over 9.22 µM. Besides, the activity change, negative = inhibition in assay [2] is -4.14%; in [3], -18.6% [at 2.29 µM]; in assay [4] it was -24.4%. The activity, negative = inhibition in [5] is 6.72%. The Potency result in assay [8] and in assay [9] was “inactive” throughout.
Take `C[N+](C)(C)[C@H](Cc1c[nH]c(=S)[nH]1)C(=O)O`: the values for the Potency in assay [1], in assay [6] and in assay [7] were over 11.4 µM, over 46 µM and over 9.22 µM, respectively. Also, the figures for the activity change, negative = inhibition in [2] and in assay [4] were 4.67% and -2.8%, respectively. For the same molecule, the Potency result in assay [3], in assay [8] and in assay [9] was “inactive” each time. In addition, in assay [5], the activity, negative = inhibition was 9.57%.
For the molecule `CCOC(=O)[C@@H](O)Cc1cnc2ccccc2n1`, the Potency in [1] is over 11.4 µM; in assay [3] it was 3.16 µM (active); in assay [6] it was over 46 µM; in assay [7] it was over 9.22 µM. The activity change, negative = inhibition in assay [2] was 5.54%; in assay [4], -6.57%. Moreover, the activity, negative = inhibition in assay [5] is -5.21%. Besides, the Potency entry in assay [8] and in [9] was “inactive” throughout.
As to `O=C(O)c1cc(-c2ccc3cc4c(cc3c2)OCO4)nc2ccccc12`, the Potency in assay [1] is over 11.4 µM; in assay [3] it was 3.16 µM (active); in [6] it was over 46 µM; in assay [7], over 9.22 µM. Further, the activity change, negative = inhibition in [2] is -11%; in assay [4] it was -22.2%. The activity, negative = inhibition in assay [5] is -8.03%. Moreover, the Potency entry in assay [8] and in assay [9] was “inactive” each time.
